# Source: PubChem BioAssay AID1508600 (Functional Genomics Laboratory (NCATS/FGL), 2020)
# The whole screen tested about 53,000 sequences, of which about 3,700 (7%) were called active. Many of the other results were omitted from the sample, so actives are more common in it than they were. Unmarked numbers belong to inactive results.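 How the source made its calls: active means gene knockdowns whose robust z-score for IL-1 alpha signal is at least 2 or at most -2, so actives lie on both sides; inactive means the rest.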
# Test: Components of the Cytosolic LPS Sensing Pathway: Gene Identification via Genome-wide siRNA Screen
# Settings: RAW264.7 macrophages, IL-1a HTRF, actives lie on both sides, screened at 100 nM (by protocol), cells primed 5 h with Pam3CSK4 first
# Description: Non-canonical inflammasome activation by cytosolic LPS is a critical component of the host response to Gram-negative bacterial infection, however we lack a comprehensive understanding of the cellular processes that control this pathway. Here we describe a genome-wide siRNA screen to identify genes regulating the mouse macrophage IL-1 alpha response to cytosolic LPS.
# RAW264.7 cells were maintained in complete DMEM media, comprising DMEM with 4.5 g/L glucose, 10% FBS (Gemini Bio-Products, West Sacramento, CA), 2 mM Glutamine (Lonza) and 20 mM HEPES (Lonza), hereafter complete DMEM.
# The RNAi screen was conducted in 384-well format using the Ambion Silencer Mouse Genome siRNA Library (#4391425), which consists of three unique, nonoverlapping, nonpooled siRNAs for each of 17,000 gene targets. siRNA reagents ([…]) were stamped into 384-well white flat-bottom microplates (Corning, 3570) using a Velocity11 VPrep liquid handling system (Agilent) integrated into a BioCel robotic platform (Agilent) in columns 1-22, leaving columns 23-24 empty for negative (Ambion, Negative control #1) and positive (mouse Casp4) controls, respectively. The median value of each plate's negative control column was used to normalize sample wells, and the positive control was used to assess transfection efficiency and assay performance.
# Lipofectamine RNAiMAX Transfection Reagent ([…]; Invitrogen) was added in […] serum-free, antibiotic-free media to plate wells using a Thermo Scientific Matrix WellMate and Microplate Stacker. Plates were incubated for 45 min at room temperature to allow for the sufficient formation of siRNA-lipid complexes. Cells were seeded at a density of 1x10^4 cells per well in 20 microL media containing 20% (vol/vol) FBS without antibiotics. The final concentration of siRNA in each well was 100 nM. Cells were cultured for 48h at 37 degrees C in 5% CO2 before addition of […] of TLR ligand Pam3CSK4 for 5 hours. The medium was then removed, replaced with […] growth media and cell were transfected with […] of LipidA and TransIT-TKO (Mirus) for 24 hour. At the end of the LipidA treatment, […] of supernatant was transferred to a 384 Greiner Bio-one non-binding low volume plate and […] of IL-1a HTRF reagent (Cisbio, 62MIL1APEH) was added and incubated at room temperature overnight. The plates were read on an EnVision plate reader (PerkinElmer). Cell viability was measured by adding 20ul Cell Titer Glo to the original plate and running a luminescence read on the EnVision. The quantified IL-1a signal for each siRNA gene-targeted well was divided by the median of the negative control wells and multiplied by 100 to achieve a negative control normalized value for each well/siRNA. This normalized value was then used to generate a robust z-score by first taking the log of each value and then by subtracting the median and dividing by the […].
row,Sequence,z-score
1,GGCAAGGAGGAUGACAAAATT against Rnf113a2,0.416
2,GGAGAAGAGUCAAGAGCUCTT against Vxn,0.103
3,GCCAUCUCUAUGUUGUUGATT against Smtnl2,-0.108
4,GGUAUUUAUGAAGCACACATT against Clcn3,0.451
5,GGUGAAAAGUCCUGCCAAGTT against Nefh,0.408
6,GCUGUAAGCCAAUUAACAUTT against Emp1,1.06
7,GGCCUUGAAGGAGAUGCUATT against Rell2,0.887
8,GAGAAACCUGCCUCAUCUCTT against Spata3,-0.0842
9,GGUAUUCUAUAAGCUCCUUTT against Dennd1a,-2.07 (active)
10,GGGACCUUGAUCAAAACCUTT against Gp5,-0.215
11,GGACUUCUCUGUGAAGAUGTT against Ctsf,-0.129
12,GGCGAAUUAUUGAAAACGUTT against Actr8,0.916
13,GGAAGAAGACAUGCUCACUTT against Pcdhb8,1.07
14,GGUCAGAAUCUUUGUUCCUTT against Ndufs4,-0.912
15,GGAGUUGCCAUGCUCAACATT against Olfr808,0.193
16,GGUUCAAGGGCCAGAUCCUTT against Rpl32,0.887
17,GCCUUAAGUGUUCAUGUAATT against Vhl,-0.872
18,GGCUGUCCAACAAGCAGAGTT against Plekhm3,0.163
19,GAUAUGUGUACACUUCUGCTT against Vmn1r218,-2.08 (active)
20,GCGUGGAAGGUCUGAACACTT against Arfgap3,4.18 (active)
21,GGUUCAGGUUCUUCUAAAATT against Cd109,1.42
22,GCGCAGCACAGGUUUUGAATT against Klf10,-0.217

row,Sequence,z-score
1,GGAUCUGUACAAGACUUAUTT against Olfr800,-0.011
2,GCUGGUGUGUAACAUCAAUTT against Fut8,0.246
3,GCCAAUACACGUCUACUGATT against Gm1553,-0.0632
4,GGAUCUGACACACAUGAUCTT against Med16,2.3 (active)
5,GGGUGAGUGUCGGAACUUUTT against Sema6b,-0.157
6,GGCUAUCUUUUCAGCUUUATT against Sox30,0.212
7,GCUGUGGAGAAGUGCUACUTT against Lce1b,-0.907
8,GGACCCUUUCUUUGAUAUGTT against Rpe,1.01
9,GGAGAAAACUUAGAUUACCTT against Ppil4,2.15 (active)
10,GGUGAACGAUGUCAACUUUTT against Dvl1,-0.545
11,GGACCUAAGGGAUCUAUUGTT against Col5a3,0.000962
12,GGAAUUUGUCAGGUUCCAATT against Grik4,0.859
13,GGUAUUGCUUUCACAUUAUTT against Efr3a,0.434
14,GGACAAGGCUGCUACUUCATT against Pou6f2,1.74
15,GGAUCAGGAUUUAAUGAAUTT against Zc2hc1a,-1.13
16,AUCUCUCGGUGGUGGACUGTT against Olfr1474,0.583
17,GGACAACUAUGAAUUAGUGTT against Pfkp,-0.801
18,GGAAUAAUAGAGGAAUGAGTT against Bclaf1,-1.61
19,GGAUCUCGCUGGCAAUAAUTT against Gpr45,-0.222
20,GGAGAGACAUCCAAAAGUATT against H60a,0.658
21,GCAAUGCUCUAAUCCACUCTT against Npas4,0.654
22,GCACAGAAAUAUUAAAGUCTT against Foxp4,-1.7

row,Sequence,z-score
1,GCCAAUCUCUGCUAGAUACTT against Slc46a1,0.447
2,GGCUUAAUGUUGCUUCAGATT against Aven,-0.959
3,GGAUUGAAGUCCCUUUACUTT against Zdhhc16,2.27 (active)
4,GGUAGAUUAUAGCAAAAUGTT against Ik,-2.23 (active)
5,GCGACUCCUAUAAUUUCUATT against Rpa3,-2.17 (active)
6,GGACCUGAGAGACUCUUUGTT against Ip6k2,-3 (active)
7,GGACGUGAAUGUGUUUGACTT against Cyp26b1,0.795
8,GCAACAAGUGUUGGACUCATT against Tob2,-2.04 (active)
9,GGACCAGGUCCGUUGGAAUTT against Efna1,0.636
10,GGAAGUUGUAGGAGAAAACTT against Rnf214,-0.624
11,GGUGCAGUUUCUCCUCUUUTT against Pla1a,2.09 (active)
12,GGUCAUCCGAUGCUUUGUATT against 4930515G01Rik,-0.513
13,GCUAUUGAGAAACCACUUATT against Rasef,-0.276
14,GGGUCACAGAGGUUACCCATT against Col2a1,1.25
15,GGUGAUUGGGAAUUGAAAATT against F3,0.341
16,GGAUGGACUUCGUCAUGAATT against Cplx2,0.55
17,GCUGAACCUAUGAGGGAGATT against Gpank1,0.809
18,GGUUAUCUCAAAACUCGACTT against Prox2,-0.119
19,CCCUGAAGUUUAUGCAACATT against Ttyh2,-3.02 (active)
20,GGGAUUUGUAUGAUGAUAATT against Sf3a3,-1.79
21,GCAUGUCGCCUUGAAAUUATT against Cpne4,0.202
22,GGGAUGUUUAGGUCACCUUTT against 4933434M16Rik,-2.35 (active)

row,Sequence,z-score
1,GGAAGAUAAAUGUCACAAATT against AA792892,0.392
2,CCCACCUUAUGGGACAAAATT against Hlf,2.05 (active)
3,GGCAUGUAAUGAAUUCACATT against Pbx3,-2.14 (active)
4,GGUUCUUGGGCACCAUUAUTT against Olfr786,0.742
5,CGAUACAGGACCGAAGGAGTT against Fhad1,-0.196
6,GUUUCCUUGUGCUAAUGUUTT against Olfr1199,1.15
7,CGCAGACAGAGACAACCUGTT against Casp6,-0.73
8,CCGAGUAUAUCUAUAAUAGTT against Ear14,-0.607
9,GCAAGACUCUACACAUCACTT against Nox4,0.0384
10,GGGCCACAUGUGUUCACUATT against Shisa5,-2.35 (active)
11,GGACUACAUCAACCUGGAUTT against Mlf2,0.25
12,GCCGCAUUGAGUACAUGGUTT against Ap1m1,1.9
13,GCAUGUUUCUAAACUUAGUTT against Sh3rf2,-0.432
14,GCAACAAGAGGGCAGAAUGTT against Olfr518,-2.22 (active)
15,GUGGAUUAGGGAAUUUCAUTT against Mrgprb1,1.84
16,GGAGUGAAAUAUGGAGUUGTT against Dhrs7b,0.787
17,GGGUCUCCGAAACUACUUATT against Tmem144,0.00626
18,GCCAGAGUUUAUUAACUGCTT against Stxbp6,-0.809
19,CCGGGACAUAGAGGAAAUUTT against Cabp1,-0.113
20,GGAUUUAUCCCAAAAUCUATT against Tmem26,0.42
21,CCUAGGUCAUAUUUCUCCATT against Bgn,0.224
22,CCUUGCACGACAUUUUACUTT against Idnk,0.313

row,Sequence,z-score
1,GGAGUUUACUGAGUUUUAGTT against Prkaca,4.49 (active)
2,CUACGAGCCACUUCUGAGATT against Krt87,-0.431
3,GGCUAUUGUACAACUUAUATT against Pafah1b2,2.1 (active)
4,GCAUCAUAAUGGGAUGCUGTT against Qrfp,-0.313
5,GGGAUUAAAAUCCUAUCUUTT against Eva1a,0.857
6,CCUCAAAUGGCCACACACUTT against Kcnj11,-1.27
7,GCUCAACUUCUGAAUUAUATT against Enpep,2.64 (active)
8,CCUUCUACUGGCAACCUAUTT against Zfp110,0.25
9,GCUUAUGCCAGUCUGUCAUTT against Hax1,-0.206
10,GGAAAUCAAAGAGAAAGUUTT against Rassf3,-0.748
11,GCUCGAUAUCACAGAGAUUTT against Ces5a,-0.177
12,CGGCAAUUUGAGUUGAAAATT against Ppp1r2-ps9,-0.571
13,GGAAAUCUAAAAGUCCUCCTT against Il17re,0.2
14,GGUGAUGAAAAGAAUUGCATT against Pitrm1,0.417
15,GCAAAUACUCAAGUUCAGATT against Cpt1b,0.382
16,GGUAAUUGAGUUUGACGAUTT against Ptprf,0.585
17,GGUUAAACCCUCUUCUCAUTT against Uhrf2,-0.645
18,GGAUUCCAGAUUAAAUGAUTT against Rfc1,1.09
19,GGCUGACCUUCUGUGCUGATT against Olfr876,-0.98
